Records with an inconclusive call do not appear. Active and inactive are the calls of the source. Calls follow the shape of the dose curve; as a rule, active = well fitted activation curve with a large enough effect; inconclusive = small, poorly fitted or top-dose-only effect; inactive = flat fitted curve, though single readings scatter.

The assay is described as follows: qHTS Assay for Identifying a Potential Treatment of Ataxia-Telangiectasia: SAR for Probe. The note with it: F2112 A-T fibroblasts, NCS-induced pKAP1 AlphaLISA; series mostly up to 76.9 µM. The text has this: NIH Chemical Genomics Center [NCGC] NIH Molecular Libraries Probe Centers Network [MLPCN] MLPCN Grant: MH089030-01 Assay Submitter (PI): Wei Zheng and Yosef Shiloh Ataxia-telangiectasia (A-T) is a devastating and progressive disease for which, there is no cure. Although A-T is a multisystem disease, it is stereotyped characterized by its neurological symptoms such as truncal ataxia, due to cerebellar cortical degeneration of the Purkinje and granule cells. Other symptoms of A-T are telangiectasias (dilated blood vessels), primary immunodeficiency, marked sensitivity to ionizing radiation (IR), chromosomal instability and predisposition to cancer. The underlying genetic cause of A-T is null mutations in the ATM (A-T mutated) gene. ATM is a nuclear serine/threonine kinase that functions as a master regulator of the cellular responses to double strand breaks (DSBs) in the DNA. Upon activation by DSBs, ATM phosphorylates a plethora of downstream targets, including KAP-1 on […]. KAP-1 phosphorylation occurs shortly in response to DSBs and mediates global chromatin relaxation, which facilitates DSB repair. To screen for small molecules that will compensate for the loss of ATM in cells derived from A-T patients, we monitored KAP-1 phosphorylation as a readout for ATM-like activity using an AlphaLISA assay. This set of data is for analogs of the probe molecule in the primary screening assay.
qHTS Assay Protocol: Step,Parameter,Value,Description 1. Cell Plating, 3 ul, 500 cells/well in OPTI-MEM, 1% FBS, 1% Pen/Strep 2. Incubation, 16-24 hr, 37C, 5% CO2, 95% humidity 3. Library compounds, 23 nl, 76.7 - 0.61uM dilution series final concentration 4. Incubation, 60 min, 37C, 5% CO2, 95% humidity 5. Reagent, 1 ul, 1600 ng/ml NCS in PBS + 0.05% BSA + 0.005% Tween 20 6. Incubation, 30 min, 37C, 5% CO2, 95% humidity 7. Reagent, 1 ul, Premixed detection reagents and lysis buffer 8. Reagent, 1 ul, 0.6% Antifoam A 9. Incubation, 6 hr, 25C, 95% humidity 10. Readout, EnVision, EnVision plate reader. AlphaScreen 1536-well protocol Cells were plated using medium-binding white solid-bottom tissue culture treated Kalypsys plates. Multidrop dispense of 3 uL of F2112 (hTERT immortalized A-T patient fibroblast cells). Detection reagent and lysis buffer was 3.75nM Rab-a-pKAP1 antibody bound to 75 ng/ul AlphaScreen SA donor bead, 3.75 nM Biot-M-a-KAP1 antibody bound to AlphaLISA protein A acceptor bead, 0.5x protease inhibitor cocktail and 0.25x PerkinElmer lysis buffer. EnVision protocol for 1536-well AlphaScreen read (30ms excitation, 100ms read), about 10 min/plate.
A general note: In qHTS, concentration-response curves come from the screen itself.
In the case of `CN1CCN(c2nc(C3=C(c4c[nH]c5ccccc45)C(=O)NC3=O)c3ccccc3n2)CC1`, the Potency entry is “inactive”.

For `C=CCSc1nc2ccccc2n1C(=O)/C=C/c1ccc(OC)c(OC)c1`, the Potency was 14.6 µM (active).

With `CC1(C)C=Cc2c(O)cc(O)c(C(=O)/C=C/c3ccccc3)c2O1`, the Potency was 46.3 µM (active).

In the case of `COc1cc(/C=C/C(=O)c2ccccc2)cc(OC)c1OC`, the Potency is 46.3 µM (active).

Consider `O=C(/C=C/c1ccccc1)n1cnc2ccccc21`, for which the Potency entry is “inactive”.

On to `CC(C)=C/C=C/C(=O)c1ccccc1O`, for which the Potency entry is “inactive”.

For the compound `COc1c(C(=O)/C=C/c2ccccc2)ccc2c1C=CC(C)(C)O2`, the Potency is 36.8 µM (active).

With `CC1(C)C=Cc2ccc(O)c(C(=O)/C=C/c3ccccc3)c2O1`, the Potency is 36.8 µM (active).

For the compound `COc1cc(/C=C/C(=O)n2cnc3ccccc32)cc(OC)c1OC`, the Potency was 13 µM (active).

Consider `C=CCSc1nc2ccccc2n1C(=O)/C=C/c1ccc(F)cc1`, for which the Potency is 9.23 µM (active).

The record behind these values is PubChem BioAssay AID504362 (National Center for Advancing Translational Sciences (NCATS), 2011).
